PubChem BioAssay AID1159580 (chemical genetic matrix, 2015)
Among all 5,500 compounds or so, about 2,000 (36%) were called active. Another 18% or so got no clear call; they are omitted. Cut-off read from the data, not from the text of the source: active = normalized growth mostly below about 0.91 (no sharp cut-off); inconclusive = no clear call, values can overlap the other calls; inactive = mostly above about 0.92. The list shows a part of the results.

Assay: chemical genetic growth profiling, strain panel (AID 1159580);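 note: tested at 20 µM; growth read once vehicle control cultures reached saturation at 30 °C; 1 = growth at the plate median or of vehicle wells; lower values mean less growth of the strain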
Conditions: growth OD

Measured: normalized growth

CC(=O)Oc1ccc(Cl)c2cccnc12
inactive: S. cerevisiae deletion strains, locus YOL012C, strain htz1 0.23
active: S. cerevisiae deletion strains, locus YJL187C, strain SWE1, hits give low values 0.0588 | S. cerevisiae deletion strains, locus YJR043C, strain POL32, hits give low values 0.0605 | S. cerevisiae deletion strains, locus YJR075W, strain HOC1, hits give low values 0.0612 | S. cerevisiae deletion strains, locus YKL009W, strain mrt4, hits give low values 0.0837 | S. cerevisiae deletion strains, locus YKL068W, hits give low values 0.061 | S. cerevisiae deletion strains, locus YKL085W, strain MDH1 (second series), hits give low values 0.0554 | S. cerevisiae deletion strains, locus YKL085W, strain MDH1, hits give low values 0.0554 | S. cerevisiae deletion strains, locus YKL160W, strain elf1, hits give low values 0.058 | S. cerevisiae deletion strains, locus YKL190W, strain CNB1, hits give low values 0.0452 | S. cerevisiae deletion strains, locus YKR001C, strain vps1, hits give low values 0.0643 | S. cerevisiae deletion strains, locus YKR026C, strain gcn3, hits give low values 0.0619 | S. cerevisiae deletion strains, locus YKR091W, strain srl3, hits give low values 0.0618 | S. cerevisiae deletion strains, locus YLL001W, strain dnm1, hits give low values 0.0631 | S. cerevisiae deletion strains, locus YLL026W, hits give low values 0.0596 | S. cerevisiae deletion strains, locus YLL041C, strain sdh2, hits give low values 0.0561 | S. cerevisiae deletion strains, locus YLR027C, strain aat2, hits give low values 0.0554 | S. cerevisiae deletion strains, locus YLR039C, strain RIC1, hits give low values 0.0795 | S. cerevisiae deletion strains, locus YLR058C, strain SHM2, hits give low values 0.0497 | S. cerevisiae deletion strains, locus YLR102C, strain apc9, hits give low values 0.0628 | S. cerevisiae deletion strains, locus YLR221C, strain rsa3, hits give low values 0.061 | S. cerevisiae deletion strains, locus YLR258W, strain gsy2, hits give low values 0.0582 | S. cerevisiae deletion strains, locus YLR262C, strain YPT6 (second series), hits give low values 0.0745 | S. cerevisiae deletion strains, locus YLR262C, strain YPT6, hits give low values 0.0956 | S. cerevisiae deletion strains, locus YLR268W, strain sec22, hits give low values 0.0707 | S. cerevisiae deletion strains, locus YLR320W, strain mms22, hits give low values 0.074 | S. cerevisiae deletion strains, locus YLR330W, strain CHS5, hits give low values 0.0507 | S. cerevisiae deletion strains, locus YLR342W, strain FKS1 (second series), hits give low values 0.0702 | S. cerevisiae deletion strains, locus YLR342W, strain FKS1, hits give low values 0.0632 | S. cerevisiae deletion strains, locus YLR357W, strain rsc2, hits give low values 0.13 | S. cerevisiae deletion strains, locus YLR370C, strain arc18, hits give low values 0.0627 | S. cerevisiae deletion strains, locus YLR371W, strain rom2, hits give low values 0.0668 | S. cerevisiae deletion strains, locus YLR384C, strain iki3, hits give low values 0.0595 | S. cerevisiae deletion strains, locus YLR418C, strain cdc73, hits give low values 0.101 | S. cerevisiae deletion strains, locus YML016C, strain PPZ1, hits give low values 0.0485 | S. cerevisiae deletion strains, locus YML032C, strain rad52, hits give low values 0.0749 | S. cerevisiae deletion strains, locus YML120C, strain ndi1, hits give low values 0.0578 | S. cerevisiae deletion strains, locus YML124C, strain tub3, hits give low values 0.0617 | S. cerevisiae deletion strains, locus YMR058W, strain fet3, hits give low values 0.0625 | S. cerevisiae deletion strains, locus YMR078C, strain ctf18, hits give low values 0.0737 | S. cerevisiae deletion strains, locus YMR125W, strain sto1, hits give low values 0.081 | S. cerevisiae deletion strains, locus YMR129W, hits give low values 0.0589 | S. cerevisiae deletion strains, locus YMR205C, strain PFK2, hits give low values 0.0841 | S. cerevisiae deletion strains, locus YMR223W, strain ubp8, hits give low values 0.069 | S. cerevisiae deletion strains, locus YMR231W, strain pep5, hits give low values 0.0641 | S. cerevisiae deletion strains, locus YMR307W, strain GAS1, hits give low values 0.122 | S. cerevisiae deletion strains, locus YNL067W, strain RPL9B, hits give low values 0.0485 | S. cerevisiae deletion strains, locus YNL071W, strain lat1, hits give low values 0.0618 | S. cerevisiae deletion strains, locus YNL153C, strain GIM3, hits give low values 0.048 | S. cerevisiae deletion strains, locus YNL209W, strain ssb2, hits give low values 0.0585 | S. cerevisiae deletion strains, locus YNL233W, strain BNI4, hits give low values 0.0581 | S. cerevisiae deletion strains, locus YNL248C, strain rpa49, hits give low values 0.0904 | S. cerevisiae deletion strains, locus YNL250W, strain rad50, hits give low values 0.127 | S. cerevisiae deletion strains, locus YNL271C, strain bni1, hits give low values 0.0631 | S. cerevisiae deletion strains, locus YNL298W, strain CLA4, hits give low values 0.0622 | S. cerevisiae deletion strains, locus YNL307C, strain MCK1, hits give low values 0.0688 | S. cerevisiae deletion strains, locus YNL322C, strain KRE1 (second series), hits give low values 0.0653 | S. cerevisiae deletion strains, locus YNR049C, strain mso1, hits give low values 0.06 | S. cerevisiae deletion strains, locus YNR052C, strain pop2, hits give low values 0.0622 | S. cerevisiae deletion strains, locus YOL147C, strain pex11, hits give low values 0.0595 | S. cerevisiae deletion strains, locus YOR001W, strain rrp6, hits give low values 0.0713 | S. cerevisiae deletion strains, locus YOR061W, strain CKA2, hits give low values 0.0492 | S. cerevisiae deletion strains, locus YOR069W, strain VPS5, hits give low values 0.0514 | S. cerevisiae deletion strains, locus YOR070C, strain gyp1, hits give low values 0.0596 | S. cerevisiae deletion strains, locus YOR080W, strain dia2, hits give low values 0.064 | S. cerevisiae deletion strains, locus YOR083W, strain WHI5, hits give low values 0.0594 | S. cerevisiae deletion strains, locus YOR106W, strain vam3, hits give low values 0.0646 | S. cerevisiae deletion strains, locus YOR136W, strain idh2, hits give low values 0.0755 | S. cerevisiae deletion strains, locus YOR144C, strain elg1, hits give low values 0.0602 | S. cerevisiae deletion strains, locus YOR184W, strain ser1, hits give low values 0.0785 | S. cerevisiae deletion strains, locus YOR265W, strain rbl2, hits give low values 0.0601 | S. cerevisiae deletion strains, locus YOR270C, strain vph1, hits give low values 0.104 | S. cerevisiae deletion strains, locus YOR290C, strain snf2, hits give low values 0.0601 | S. cerevisiae deletion strains, locus YOR316C, strain cot1, hits give low values 0.0595 | S. cerevisiae deletion strains, locus YPL051W, strain arl3, hits give low values 0.0618 | S. cerevisiae deletion strains, locus YPL055C, strain LGE1, hits give low values 0.0661 | S. cerevisiae deletion strains, locus YPL078C, strain atp4, hits give low values 0.0648 | S. cerevisiae deletion strains, locus YPL106C, strain sse1, hits give low values 0.0984 | S. cerevisiae deletion strains, locus YPL240C, strain hsp82, hits give low values 0.0604 | S. cerevisiae deletion strains, locus YPL241C, strain CIN2, hits give low values 0.0494 | S. cerevisiae deletion strains, locus YPR119W, strain clb2, hits give low values 0.0672 | S. cerevisiae deletion strains, locus YPR141C, strain kar3, hits give low values 0.0666 | S. cerevisiae deletion strains, locus YPR163C, strain tif3, hits give low values 0.0706 | S. cerevisiae deletion strains, locus YPR167C, strain met16, hits give low values 0.0624 | S. cerevisiae deletion strains, strain wtn01, hits give low values 0.0713 | S. cerevisiae strains, strain wild type, hits give low values 0.0465
